Assay outcomes from PubChem.
A selection: hits, their analogues and other compounds. The true share with any hit is near 11%.
AMA1 RON2 block – AMA1-RON2 (P. falciparum) interaction inhibition | AID 720542 | Potency, µM (doses to about 58.2 µM), most hits filed as inhibitors | 360,000 compounds, 0.2% hits | AlphaScreen AMA1-biotinylated RON2 peptide binding; note: nearly all actives have a fitted effect of over 45% in size
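AMA1 (3D7) with his tag at 25 nM final met compounds first, then biotinylated RON2 peptide at 25 nM; detection used donor plus acceptor beads, 10 µg/mL apiece, read by AlphaScreen after 30 min at room temperature.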
Sm TGR block – S. mansoni TGR enzyme inhibition | Potency, µM (series often up to 114 µM), most hits filed as inhibitors | 360,000 compounds, 3% hits | purified TGR, DTNB reduction, TNB absorbance 405 nm | Q962Y6 | AID 485364; note: nearly all actives have a fitted effect of over 60% in size
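First, TGR (20 nM dispensed) and NADPH were mixed with compound. Second, a 15 min room-temperature incubation followed. Third, further NADPH and then DTNB were added to start the reaction. Finally, TNB absorbance was monitored kinetically.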
Pf growth 96h – P. falciparum growth inhibition at 96 hours. Potency, µM (titrated, usually from 28.7 µM), usual class: inhibitors. 320,000 compounds, 6.9% hits. P. falciparum luciferase reporter growth, 96 h
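Delayed-death screen, second-generation endpoint: infected erythrocytes, 2% hematocrit, 0.05% parasitemia final; 96 hours at 37 C, 5% CO2; luciferase detection reagent; luminescence decrease equals reduced growth.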
Pf growth 48h – P. falciparum growth inhibition at 48 hours (one generation) | P. falciparum luciferase growth in erythrocytes, 48 h | Potency, µM (doses to about 28.7 µM), hits mostly inhibitors | 310,000 compounds, 5.9% hits
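Erythrocytes infected with P. falciparum carrying an integrated firefly luciferase reporter (2% hematocrit, 0.1% parasitemia final) were exposed to compounds in RPMI 1640 with 0.5% Albumax at 37 C, 5% CO2. Growth inhibition was scored as reduced luminescence.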
NS1 inh – inhibitors of influenza NS1 protein function | 270,000 compounds, 0.4% hits | Potency, µM (titrated, usually from 46.1 µM) | AID 2326; calls by dose curve; note: actives are rising curves; nearly all actives have a fitted effect of over 50% in size
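S. cerevisiae expressing influenza A NS1, grown in glucose, washed, then diluted 1:100 into pH 6.0 -URA galactose medium with 23 nl compound. Growth recovery read as OD600; NS1-free strain serves as control.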
Of the large screens only hits and unclear results are named; the others gave an inactive call. Unless noted, calls come from the whole dose curve; as a rule, active = well fitted curve in the direction sought with a large enough effect; inconclusive = small, poorly fitted or top-dose-only effect, or another doubt; inactive = no such curve, though single readings can be large; an effect the other way counts as inactive or inconclusive.

CCOC(=O)C1=C(COC(=O)CSc2ccc(C)cc2)NC(=O)NC1C (stereo not given)	none (no result: NS1 inh)
CCCCNc1nc(NCc2ccccc2)nc2ccccc12	none (no result: Sm TGR block, Pf growth 96h, Pf growth 48h, NS1 inh)
CCN(CC)CCCN1C(=O)C(O)=C(C(=O)c2ccc(C)o2)C1c1cccs1 (stereo not given)	Sm TGR block 45µM (no result: AMA1 RON2 block, Pf growth 96h)
CC(C)(C)C(=O)Nc1ccc(C(=O)N/N=C/c2ccccc2OC(=O)c2ccccc2)cc1	Pf growth 96h 4.1µM, Pf growth 48h inconclusive
CCOC(=O)C1CCN(C(=O)CCc2ccccc2)CC1	Sm TGR block 89µM
c1ccc(Nc2c3c(nc4ncnn24)CCC3)cc1	Sm TGR block inconclusive, Pf growth 96h 12µM
CC1Sc2ccc(S(=O)(=O)N3CCC(C(=O)NCc4ccc(Cl)cc4)CC3)cc2NC1=O (stereo not given)	Pf growth 48h 10µM
CCOc1cc(CNCCc2ccc(S(N)(=O)=O)cc2)cc(Cl)c1OCc1ccccc1	Pf growth 96h 13µM, Pf growth 48h 13µM
COc1nsnc1NS(=O)(=O)c1ccc(NC(=S)NC(=O)c2ccncc2)cc1	Sm TGR block 32µM
COc1ccccc1NC(=S)NC(=O)Cc1ccccc1	none (no result: Sm TGR block, Pf growth 96h, Pf growth 48h, NS1 inh)
Cc1ccc(C(C(=O)NC2CCCC2)N(C(=O)Cc2cccs2)c2ccc(C)c(C)c2)o1 (stereo not given)	Pf growth 96h 10.4µM, Pf growth 48h 10.4µM
CSc1ncc(Cl)c(C(=O)Nc2ccccc2[N+](=O)[O-])n1	Pf growth 96h 9.28µM
CC1CCN(CCCNC(=O)c2ccc3c(=O)n(Cc4ccc(Cl)cc4)c(=S)[nH]c3c2)CC1	Pf growth 48h 13µM (no result: NS1 inh)
COc1ccc(-c2nc3scc(CCNS(=O)(=O)c4ccc(C)cc4)n3n2)cc1	none (no result: AMA1 RON2 block, Pf growth 96h, Pf growth 48h, NS1 inh)
CC(=O)NCCc1c[nH]c2ccccc12	none
CCCn1c(C2CCCN2c2nc(-c3cccc(Br)c3)cs2)nc2cc(Cl)c(Cl)cc21 (stereo not given)	Sm TGR block inconclusive, Pf growth 96h 9.3µM, Pf growth 48h 12µM
Cc1ccc(S(=O)(=O)CC(c2ccccc2)N2CCCCC2)cc1 (stereo not given)	Pf growth 96h 10µM
Cc1c(Cl)cccc1NC(=O)Nc1c[nH]c(=O)[nH]c1=O	none (no result: AMA1 RON2 block, Pf growth 96h, Pf growth 48h, NS1 inh)
COc1cccc(CN2CC(C(=O)NCCN3CCOCC3)CCC2=O)c1 (stereo not given)	Pf growth 96h 15µM
Cc1ccc(C)c(CSC2=NCCN2C(=O)c2cccs2)c1	Pf growth 96h inconclusive, Pf growth 48h inconclusive (no result: NS1 inh)
Cc1ccc(CN=C2NC(=O)C(CC(=O)NCCc3ccccc3)S2)cc1 (stereo not given)	Sm TGR block inconclusive, Pf growth 96h inconclusive (no result: AMA1 RON2 block, NS1 inh)
Cn1cnc([N+](=O)[O-])c1Oc1ccc2ccccc2c1	Sm TGR block 14µM
Cn1c(CBr)c(C(=O)c2ccc([N+](=O)[O-])cc2)c(=O)n(C)c1=O	none
Cc1ccc(-c2nc(C)c(CCNC(=O)c3ccccc3Br)s2)cc1	none (no result: AMA1 RON2 block, Pf growth 96h, Pf growth 48h, NS1 inh)
O=C(CNC1=NCCC1)c1ccc2c(c1)OCCO2	Pf growth 96h inconclusive, Pf growth 48h 6.6µM
COc1cc(NC(=O)c2cnc(N)o2)cc(C(=O)Nc2cccc(C(F)(F)F)c2)c1	Pf growth 96h 13.1µM, Pf growth 48h 10.4µM, NS1 inh inconclusive
FC(F)(F)COc1ccc(-n2ccnc2)nn1	none (no result: NS1 inh)
Cc1nc2nc(SCc3c(F)cccc3Cl)nn2c(C)c1Cc1ccccc1	none (no result: AMA1 RON2 block, Pf growth 96h, Pf growth 48h, NS1 inh)
COC(=O)c1cc(Cl)c(NC(=O)c2ccc(F)cc2)cc1OC	Pf growth 96h 9.3µM
Cc1c(C(=O)N2CCN(C(c3ccccc3)c3ccccc3)CC2)oc2ccccc12	Pf growth 96h 15µM, Pf growth 48h 6.6µM (no result: NS1 inh)
CCOc1cccc(C2C(C(=O)c3ccc(C)o3)=C(O)C(=O)N2CCCn2ccnc2)c1 (stereo not given)	Sm TGR block inconclusive (no result: NS1 inh)
COc1ccc(NC(=O)CCn2c(-c3ccc(F)cc3)cc(C(C)=O)c2C)c(OC)c1	none (no result: AMA1 RON2 block, Pf growth 96h, Pf growth 48h, NS1 inh)
N=c1n(CCCOc2ccc(Br)cc2)c2ccccc2n1CC(N)=O	Pf growth 96h 9.28µM, Pf growth 48h 13.1µM
CCOC(=O)Cn1c(=O)n(C2CCCCC2)c2nc(-c3ccc(Cl)cc3)nc(C(N)=O)c21	none (no result: AMA1 RON2 block, Pf growth 96h, Pf growth 48h, NS1 inh)
CC(=O)N(CCC1(C(C)C)CCOC(C)(C)C1)Cc1ccco1 (stereo not given)	Pf growth 48h inconclusive
CN(C)CCCNc1ncnc2oc(-c3ccccc3)c(-c3ccccc3)c12	Pf growth 96h 13µM, Pf growth 48h 17µM
N#CC1=C(N)Oc2cc(O)c(Cl)cc2C1c1cccnc1 (stereo not given)	Sm TGR block 32µM, Pf growth 48h inconclusive
Cc1ccc2c(c1)N(S(=O)(=O)c1ccc(F)cc1)C(C(C)(C)C)CO2 (stereo not given)	Pf growth 48h 13µM
CC(C)N(C1=N/C(=C\c2ccco2)C(=O)N1c1ccccc1)C(C)C	Sm TGR block 40µM (no result: Pf growth 48h)
O=C(CCc1nc2ccccc2[nH]1)Nc1ccccc1	none
N#Cc1nc(COc2ccccc2Cl)oc1NCc1ccc(F)cc1	none
COc1cc(OC)c(OC)cc1/C=N/NC(=O)C[n+]1ccccc1	none
O=C(CCC(=O)Nc1ccc(Br)cc1)N/N=C/c1ccc(O)cc1	Pf growth 96h inconclusive, NS1 inh inconclusive
O=C(/C=C\c1ccc(-c2ccccc2)o1)c1ccccc1	AMA1 RON2 block inconclusive, Sm TGR block 11µM
O=C1CCCC(=O)N1c1ccc(O)cc1	Pf growth 96h 11.7µM
Cc1cccc(NC(=O)c2ccc(C3SCC(=O)N3CCc3ccccc3)cc2)c1C (stereo not given)	Pf growth 96h 8.3µM (no result: Pf growth 48h)
Cc1cc(NC(=S)Nc2cccnc2)ccc1Br	Sm TGR block 18µM (no result: NS1 inh)
Cc1csc(C(C)NC(=O)c2ccc(OC3CCN(CCc4ccccc4)CC3)cc2)n1 (stereo not given)	Pf growth 48h 10.4µM
Cc1ccccc1NC(=S)N(CCCN1CCC(C)CC1)Cc1ccco1	Pf growth 96h 13.1µM
COc1ccc(Nc2nc(C)cc(C)c2C#N)cc1	none (no result: Pf growth 96h)
O=C(Nc1ccccc1)N(CCCN1CCOCC1)Cc1ccccc1F	none
COc1ccc(-c2nnc(NC(=O)c3ccc(S(=O)(=O)N(C)CC4CCCO4)cc3)o2)c(OC)c1 (stereo not given)	Pf growth 96h inconclusive
O=C1c2ccccc2C2=Nc3ccccc3SC(c3ccc(Cl)cc3)C12 (stereo not given)	AMA1 RON2 block inconclusive, Pf growth 48h 0.52µM
CCOC(=O)Cc1nc2ccccc2[nH]1	Pf growth 96h 12µM
